In PubChem BioAssay (Tox21):
Inconclusive results are not listed. Entries that show only a call come without a potency. The source made the active and inactive calls. Calls come from the whole dose curve; as a rule, active = well fitted cell-killing curve with a large enough effect in the repeat runs; inconclusive = weak or mixed curves, or effect the other way; inactive = flat fitted curve, though single readings scatter.

Test: qHTS RealTime-Glo MT Cell Viability Assay in HepG2 cells - 40 hour (AID 1224870); note: nearly all actives have a fitted effect of over 50% in size
Details: RealTime-Glo luminescence; series mostly up to 76.8 µM
Source text: National Center for Advancing Translational Sciences [NCATS]
NIH Chemical Genomics Center [NCGC]
U.S. Environmental Protection Agency [EPA]
National Institutes of Environmental Health Sciences [NIEHS]
National Toxicology Program [NTP]
U.S. Food and Drug Administration [FDA]
Measure of cell viability is critical in the cell-base assay. Analysis of cell viability is necessary for the characterization of cell responses to cytotoxic drugs and environmental stress. A RealTime-Glo MT Cell Viability Assay to monitor cell viability in real time of continues cell culture during 40 hours of compound treatment was used to screen Tox21 10K library compounds in HepG2 cells. The RealTime-Glo MT Cell Viability Assay is a nonlytic, homogeneous, bioluminescent method to measure cell viability in real time using a simple, plate-based method. The assay involves adding NanoLuc luciferase and a cell-permeant prosubstrate to cells in culture. Viable cells reduce the proprietary prosubstrate to generate a substrate for NanoLuc luciferase. This substrate diffuses from cells into the surrounding culture medium, where it is rapidly used by the NanoLuc Enzyme to produce a luminescent signal. The signal correlates with the number of viable cells, making the assay well suited for cytotoxicity studies.
Tox21 Assay Protocol Summary:
The mixture of HepG2 cell suspension and reagents were dispensed at 600cells/6 ul/well in 1536-well tissue culture treated black solid bottom plates using a Multidrop dispenser. After the assay plates were incubated at a 37 C/5% CO2 incubator for 5 hours, 23 nL of compounds dissolved in DMSO, positive and negative controls was transferred to the assay plate by a pintool work station. The plates were incubated at 37 C for 40 hours. The luminescence intensity were measured at 0h, 8h, 16h, 24h, 32h and 40h time points using ViewLux plate reader during compound treatment.
Potency is the fitted concentration of half-maximal effect.

Compound | Potency | activity change, negative = cytotoxic
CCC(C)(C)C(=O)O | inactive | –
COc1ccc2nc(S(=O)Cc3ncc(C)c(OC)c3C)[nH]c2c1 (stereo not given) | inactive | –
O=C(O)/C=C/c1ccc(O)c(O)c1 | inactive | –
Cc1ccc(N(CC2=NCCN2)c2cccc(O)c2)cc1 | inactive | –
Nc1nc2ccc(OC(F)(F)F)cc2s1 | inactive | –
COC(CC(C)CCCC(C)(C)O)OC (stereo not given) | inactive | –
BrC(Br)C(Br)Br | inactive | –
CCC1CCC(CCC(=O)O)C1 (stereo not given) | inactive | –
CCN(CC)CCOc1ccccc1C(=O)CCc1ccccc1 | inactive | –
C[C@@H]1C[C@H]2[C@@H]3CCC4=CC(=O)C=C[C@]4(C)[C@@]3(F)[C@@H](O)C[C@]2(C)[C@@]1(O)C(=O)COP(=O)(O)O | inactive | –
CCC(Cl)CC(Cl)C(Cl)C(Cl)C(Cl)C(C)Cl (stereo not given) | – | -0.479% [at 15.8 µM] (inactive)
CN(C)CC/C=C1\c2ccccc2Sc2ccc(Cl)cc21 | 23.9 µM (active) | –
CCCCCCC(O)CCOC(C)=O (stereo not given) | inactive | –
Cc1cccc2sc(N)nc12 | inactive | –
CC(CN(CCN(CC(C)OCCO)CC(C)OCCO)CC(C)OCCO)OCCO (stereo not given) | inactive | –
O=C(c1ccccc1)c1ccc(O)cc1 | inactive | –
C[C@H](CS)C(=O)N1CCC[C@H]1C(=O)O | inactive | –
CCCCCCCCCCCSCC(=O)O | inactive | –
O=c1[nH]c2cc(C(F)(F)F)c(N3CCOCC3)cc2n(CP(=O)(O)O)c1=O | inactive | –
CCCOC(=O)c1c(Cl)c(Cl)c(Cl)c(Cl)c1C(=O)OCCC | inactive | –

Compound | Potency | activity change, negative = cytotoxic
CCOC(=O)c1ccc(NC(=O)CN2CCCCC2)cc1 | inactive | –
O=C(c1ccccc1)C1CCC1 | inactive | –
SCCc1cnccn1 | inactive | –
CCSC(=O)N(CC)CC | inactive | –
O=[N+]([O-])c1ccc2ncccc2c1 | inactive | –
CCCCC(CC)COS(=O)(=O)O (stereo not given) | inactive | –
CC(C)(O)CCc1ccccc1 | inactive | –
O=C(O)CCC(=O)c1ccc(-c2ccccc2)cc1 | inactive | –
CSSc1ccoc1C | inactive | –
COc1ccc(C)cc1 | inactive | –
CC/C=C\C/C=C\C/C=C\CCCCCCCC(=O)OCC | inactive | –
CC[C@H]1OC(=O)[C@H](C)[C@@H](O[C@H]2C[C@@](C)(OC)[C@@H](O)[C@H](C)O2)[C@H](C)[C@@H](O[C@@H]2O[C@H](C)C[C@H](N(C)C)[C@H]2O)[C@](C)(O)C[C@@H](C)C(=O)[C@H](C)[C@@H](O)[C@]1(C)O | inactive | –
O=C(NC(Cc1cc(=O)[nH]c2ccccc12)C(=O)O)c1ccc(Cl)cc1 (stereo not given) | inactive | –
COc1ccc(-n2nc(C(F)F)cc2-c2ccc(S(C)=O)cc2)cc1 (stereo not given) | inactive | –
CNCc1ccc(NC(=O)c2c[nH]c3c2C(=O)CCC3)cc1 | inactive | –
O=S(=O)(O)CO | inactive | –
Oc1ccc2c(c1)Cc1ccccc1-2 | inactive | –
CC(CCc1ccc(O)cc1)NCCc1ccc(O)c(O)c1 (stereo not given) | inactive | –
CN1C(CSCC(F)(F)F)Nc2cc(Cl)c(S(N)(=O)=O)cc2S1(=O)=O (stereo not given) | inactive | –
Cc1c(C2(c3cc(Br)c(O)c(Br)c3C)OS(=O)(=O)c3ccccc32)cc(Br)c(O)c1Br | inactive | –
